Assay [1] is described as follows: qHTS drug screen for cell cycle checkpoint inhibitors in PARPi-resistant BRCA-mutant ovarian cancer cell lines. (AID 1963452). Further: potency means the concentration at half of the fitted maximal effect. To be noted: PEO1/OlaR viability, CellTiter-Glo luminescence, 96 h; for Z-AUC: stronger effect = lower value. The essentials:
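PEO1, PEO4 and PEO1/OlaR ovarian cancer cells, 600 per well, exposed 96 h at 37C to a dilution series. Viability read by CellTiter-Glo luminescence, normalized to DMSO and empty wells; activity summarized as Z-AUC.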

The target in assay [2] is Nuclear receptor subfamily 1 group I member 2 (Homo sapiens) (UniProt O75469). The experiment in a line: Dual reporter qHTS for antagonist of Pregnane X Receptor (hPXR) against the NCATS DSHEA and TCM libraries: Luminescence Readout (AID 1920060; active means well fitted curve in the direction sought with a large enough effect;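 further: HepG2 cells carrying hPXR luciferase reporter stimulated with rifampicin at 2 µM; 0% is about no effect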). Conditions: hPXR dual reporter cells, luciferase luminescence, antagonist mode; series mostly up to 40 µM. The essentials:
(§1)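 In antagonist mode, 2 uM rifampicin was added to hPXR-Luc HepG2 cells alongside test substances, incubated 24 h at 37 C; luminescence gave reporter activity, and CellTiter-Fluor fluorescence (405/540 nm) gave viability.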

A short description of assay [3]: Dual reporter qHTS for antagonist of Pregnane X Receptor (hPXR) against the NCATS DSHEA and TCM libraries: Fluorescence Readout (AID 1920061; active means well fitted curve in the direction sought with a large enough effect; further: 0% is about no effect). Conditions: PXR dual reporter cells, antagonist mode; series mostly up to 40 µM. The procedure, abridged: as §1
A short description of assay [4]: qHTS for identification of novel therapeutic agents for treatment of microphthalmiaassociated transcription factor (MiT) renal cell carcinoma (RCC) (AID 1963991). To be noted: CellTiter-Glo, 48 h, stronger effect = lower value. The procedure, abridged:
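Curves over 11 concentrations were fitted to CellTiter-Glo luminescence, scaled between empty wells (0%) and DMSO (100%) viability. Cells were UOK109, UOK124 and UOK145 TFE3-fusion RCC lines at 500/well, exposed 48 hours at 37 C.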

Setting [5] is: measured here: PEO1 parental Z-AUC.
Where [6] appears, read: TFE3-RCC UOK109 viability, measured here: UOK109 Z-AUC.
Setting [7] is: TFE3-RCC viability, measured here: UOK124 Z-AUC.
Setting [8] is: TFE3-RCC viability, measured here: UOK145 Z-AUC.

This note sets out measurements from PubChem BioAssay (NCATS).

The structures appear in SMILES notation. Results filed as inconclusive are left out. Active and inactive are the calls of the source. Unless noted, the call rests on the fitted dose curve.

Nuclear receptor subfamily 1 group I member 2 (Homo sapiens), sequence (O75469 whole entry, looked up): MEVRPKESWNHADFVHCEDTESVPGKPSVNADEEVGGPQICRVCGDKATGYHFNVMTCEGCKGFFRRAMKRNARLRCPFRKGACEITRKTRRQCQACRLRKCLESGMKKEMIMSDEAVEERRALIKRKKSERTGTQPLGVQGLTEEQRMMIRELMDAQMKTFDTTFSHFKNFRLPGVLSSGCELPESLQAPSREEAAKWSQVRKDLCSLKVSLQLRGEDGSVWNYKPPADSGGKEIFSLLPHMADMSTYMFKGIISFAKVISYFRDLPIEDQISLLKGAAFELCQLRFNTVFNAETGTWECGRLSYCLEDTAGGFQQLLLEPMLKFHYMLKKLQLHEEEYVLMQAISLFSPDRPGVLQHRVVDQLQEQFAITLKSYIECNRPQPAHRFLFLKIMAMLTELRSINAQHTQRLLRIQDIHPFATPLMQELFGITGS

With `CCc1ccc(OCc2ccccc2C(=O)Nc2ccc3nc(C)cc(N)c3c2)cc1`, the Z-AUC in assay [1] was -0.061 (inactive); in assay [1] (setting [5]) it was -0.206; in assay [1] (measured here: PEO4 Z-AUC), -0.159.

For the compound `CN(C)Cc1ccc(-c2nc3cccc4c3n2CCNC4=O)cc1`, the Z-AUC in assay [1] is 0.426 (inactive); in assay [1] (setting [5]) it was 0.483; in assay [1] (measured here: PEO4 Z-AUC) it was 0.475.

Regarding `C[C@H](NC(=O)C(=O)Nc1ccccc1C(C)(C)C)C(=O)N[C@@H](CC(=O)O)C(=O)COc1c(F)c(F)cc(F)c1F`, the values for the Z-AUC in assay [1], in assay [1] (setting [5]) and in assay [1] (measured here: PEO4 Z-AUC) were 0.426 (inactive), 0.799 and 1.06, respectively.

On to `NS(=O)(=O)c1cccc2c1C(=O)c1cccc(O)c1C2=O`, for which the Z-AUC in assay [1] is -1.32 (inactive); in assay [1] (setting [5]), -1.19; in assay [1] (measured here: PEO4 Z-AUC), -1.74.

For the compound `O=C(Nc1cccc(Br)c1)c1cccc(S(=O)(=O)N2CCCCCC2)c1`, the Z-AUC in assay [1] was -0.479 (inactive); in assay [1] (setting [5]) it was 0.243; in assay [1] (measured here: PEO4 Z-AUC), -0.0385.

Turning to `O=C(N[C@@H](c1ccccc1)[C@@H]1CCCCN1)c1cccc(C(F)(F)F)c1Cl`, the Z-AUC in assay [1] was 0.7 (inactive); in assay [1] (setting [5]) it was 0.513; in assay [1] (measured here: PEO4 Z-AUC) it was 0.741.

With `CN1CCN(CCOc2cc(OC3CCOCC3)c3c(Nc4c(Cl)ccc5c4OCO5)ncnc3c2)CC1`, the figures for the Z-AUC in assay [1], in assay [1] (setting [5]) and in assay [1] (measured here: PEO4 Z-AUC) were 0.642 (inactive), 0.934 and 1.23, respectively.

For `CC(C)n1nc(-c2ccc3oc(N)nc3c2)c2c(N)ncnc21`, the Potency in assay [1] was 871 nM (active). The Z-AUC in assay [1] (setting [5]) was -1.21; in assay [1] (measured here: PEO4 Z-AUC) it was -1.54.

Regarding `NC(=O)[C@@H](CCC(F)(F)F)N(Cc1ccc(-c2ncon2)cc1F)S(=O)(=O)c1ccc(Cl)cc1`, the Z-AUC in assay [1] is 0.459 (inactive); in assay [1] (setting [5]) it was 0.342; in assay [1] (measured here: PEO4 Z-AUC), 0.442.

Turning to `Cc1ccn(-c2ccc(-c3ncco3)cc2)c(=O)c1-c1ccc2nc(N)ncc2c1`, the Z-AUC is 1.02 (inactive) in assay [1], 0.788 in assay [1] (setting [5]) and 1.07 in assay [1] (measured here: PEO4 Z-AUC).

Take `Oc1ccc(C2CCN(c3ccnc4ccccc34)CC2)cc1O`: the Z-AUC in assay [1] is 0.817 (inactive); in assay [1] (setting [5]) it was -0.32; in assay [1] (measured here: PEO4 Z-AUC), 0.401.

For the compound `CC(C)(Cc1ccc2ccccc2c1)NC[C@@H](O)COc1cccc(Cl)c1C#N`, the Z-AUC in assay [1] is 0.779 (inactive); in assay [1] (setting [5]) it was 1.04; in assay [1] (measured here: PEO4 Z-AUC) it was 0.976.

For `COc1cc(Nc2ncc(F)c(Nc3ccc4c(n3)NC(=O)C(C)(C)O4)n2)cc(OC)c1OC`, the values for the Z-AUC in assay [1], in assay [1] (setting [5]) and in assay [1] (measured here: PEO4 Z-AUC) were 0.179 (inactive), 0.902 and 1.16, respectively.

For the compound `COc1ccc(-c2cc(=O)c3c(O)cc(O)cc3o2)cc1O`, the Z-AUC in assay [1] was 0.388 (inactive); in assay [1] (setting [5]) it was 0.498; in assay [1] (measured here: PEO4 Z-AUC) it was 0.413.

`O=c1c(-c2ccc(O)cc2)coc2cc(O[C@@H]3O[C@H](CO)[C@H](O)[C@H](O)[C@H]3O)ccc12`: the compound was called inactive in assay [2] and in assay [3]. In addition, the z-score in assay [4] (setting [6]) is 0.945; in assay [4] (setting [7]) it was 2.11; in assay [4] (setting [8]) it was 1.28.

On to `O=C(NOCC(O)CO)c1cc(Br)c(F)c(F)c1Nc1ccc(I)cc1F` (stereo not drawn), for which the Z-AUC in assay [1] is 0.348 (inactive); in assay [1] (setting [5]), 0.513; in assay [1] (measured here: PEO4 Z-AUC) it was 0.38.

For the compound `O=C(NCc1ccncc1)C12C[C@H]3C[C@@H](C1)CC(c1ccc(Cl)cc1)(C3)C2`, the Z-AUC in assay [1] was 0.0323 (inactive); in assay [1] (setting [5]) it was 0.866; in assay [1] (measured here: PEO4 Z-AUC), 0.86.

`NC(=O)c1cnc(-c2ccc(C3(N)CCC3)cc2)c(-c2ccccc2)c1`: the Z-AUC is 0.0998 (inactive) in assay [1], -0.472 in assay [1] (setting [5]) and -0.533 in assay [1] (measured here: PEO4 Z-AUC).

`COC(=O)[C@@H]1[C@H]2C[C@H]3c4[nH]c5ccccc5c4CCN3C[C@@H]2CC[C@@H]1O`: the Z-AUC was 0.808 (inactive) in assay [1], 0.498 in assay [1] (setting [5]) and 0.659 in assay [1] (measured here: PEO4 Z-AUC).

Consider `CO[C@H]1C(=O)[C@]2(C)[C@@H](OC)C[C@H]3OC[C@@]3(OC(C)=O)[C@H]2[C@H](OC(=O)c2ccccc2)[C@]2(O)C[C@H](OC(=O)[C@H](O)[C@@H](NC(=O)OC(C)(C)C)c3ccccc3)C(C)=C1C2(C)C`, for which the Potency in assay [1] was 7.8 nM (active). Also, the results for the Z-AUC in assay [1] (setting [5]) and in assay [1] (measured here: PEO4 Z-AUC) were -2.35 and -2.45, respectively.

For `CNC(=O)c1ccc2cc(C3(O)CCn4cncc43)ccc2c1` (stereo not drawn), the figures for the Z-AUC in assay [1], in assay [1] (setting [5]) and in assay [1] (measured here: PEO4 Z-AUC) were -0.914 (inactive), -0.347 and -0.305, respectively.

For `CC(C)(C)Cn1c(N)nc2ccc(-c3[nH]c(C(C)(C)C)nc3-c3ccc(F)cc3)nc21`, the Z-AUC in assay [1] was -0.716 (inactive); in assay [1] (setting [5]), -1.14; in assay [1] (measured here: PEO4 Z-AUC), -1.15.

Turning to `c1cc(-c2sc(-c3ccncc3)c(-c3ccncc3)c2-c2ccncc2)ccn1`, the Z-AUC in assay [1] was 1.76 (inactive); in assay [1] (setting [5]) it was 1.54; in assay [1] (measured here: PEO4 Z-AUC), 1.03.

On to `CC(=O)Oc1cc2c(s1)CCN(C(C(=O)C1CC1)c1ccccc1F)C2` (stereo not drawn), for which the Z-AUC was 0.888 (inactive) in assay [1], 0.469 in assay [1] (setting [5]) and 0.814 in assay [1] (measured here: PEO4 Z-AUC).

For the compound `COc1cccc2c1CCCC2CCCN1CCN(C2CCCCC2)CC1` (stereo not drawn), the Z-AUC in assay [1] was 0.972 (inactive); in assay [1] (setting [5]), 0.889; in assay [1] (measured here: PEO4 Z-AUC), 0.366.

Consider `CC1(C)CCC(CN2CCN(c3ccc(C(=O)NS(=O)(=O)c4ccc(NCC5CCOCC5)c([N+](=O)[O-])c4)c(Oc4cnc5[nH]ccc5c4)c3)CC2)=C(c2ccc(Cl)cc2)C1`, for which the Z-AUC is 0.0291 (inactive) in assay [1], 0.742 in assay [1] (setting [5]) and 0.833 in assay [1] (measured here: PEO4 Z-AUC).

As to `CO[C@@H](C(=O)N1Cc2[nH]nc(NC(=O)c3ccc(N4CCN(C)CC4)cc3)c2C1)c1ccccc1`, the Z-AUC in assay [1] was -0.0482 (inactive); in assay [1] (setting [5]), 0.272; in assay [1] (measured here: PEO4 Z-AUC), -0.117.

For the compound `COc1ccc(-c2coc3cc(O)ccc3c2=O)cc1`, the result in assay [2] and in assay [3] was inactive. For the same compound, the z-score in assay [4] (setting [6]) stood at 0.416; in assay [4] (setting [7]) it was 0.783; in assay [4] (setting [8]) it was 0.452.

On to `CNC1CCC(N(Cc2cccc(-c3ccncc3)c2)C(=O)c2sc3c(F)ccc(F)c3c2Cl)CC1` (stereo not drawn), for which the values for the Z-AUC in assay [1], in assay [1] (setting [5]) and in assay [1] (measured here: PEO4 Z-AUC) were -0.961 (inactive), -0.582 and -1.33, respectively.

As for `COc1cc(O)c2c(c1)C(=O)c1cc(C)cc(O)c1C2=O`, the compound was classed as inactive in assay [2] and in assay [3]. The results for the z-score in assay [4] (setting [6]), in assay [4] (setting [7]) and in assay [4] (setting [8]) were 1.36, 1.13 and 1.08, respectively.

As to `Cc1ccc(Nc2cc(-c3cccc(N4C(=O)c5ccccc5C4=O)c3)ncn2)cc1NS(C)(=O)=O`, the Z-AUC in assay [1] was -0.648 (inactive); in assay [1] (setting [5]), -0.644; in assay [1] (measured here: PEO4 Z-AUC) it was -0.365.

As for `O=C(Nc1cc(Cl)cc2c1[nH]c1cnccc12)c1cccnc1`, the Z-AUC was 0.696 (inactive) in assay [1], 0.253 in assay [1] (setting [5]) and 0.368 in assay [1] (measured here: PEO4 Z-AUC).

`Clc1ccc(C(c2ccc(Cl)cc2)n2cc[n+](CC(OCc3ccc(Cl)cc3Cl)c3ccc(Cl)cc3Cl)c2)cc1` (stereo not drawn): the Z-AUC was 0.167 (inactive) in assay [1], -0.468 in assay [1] (setting [5]) and -0.455 in assay [1] (measured here: PEO4 Z-AUC).

Take `O=C(Nc1ccccc1-c1cn2c(CN3CCNCC3)csc2n1)c1cnc2ccccc2n1`: the Z-AUC is 0.244 (inactive) in assay [1], 0.118 in assay [1] (setting [5]) and -0.298 in assay [1] (measured here: PEO4 Z-AUC).
